Source: PubChem
nsP2pro primary: blocks chikungunya virus nsP2 protease peptide cleavage | Q8JUX6 | FRET peptide cleavage, nsP2pro, fluorescence 1 h | Potency, µM (doses to about 24.9 µM), actives largely listed as inhibitors | 31,000 compounds, 1.1% hits | AID 1964107; also: nearly all actives have a fitted effect of over 60% in size
Target sequence (Q8JUX6 whole entry, looked up): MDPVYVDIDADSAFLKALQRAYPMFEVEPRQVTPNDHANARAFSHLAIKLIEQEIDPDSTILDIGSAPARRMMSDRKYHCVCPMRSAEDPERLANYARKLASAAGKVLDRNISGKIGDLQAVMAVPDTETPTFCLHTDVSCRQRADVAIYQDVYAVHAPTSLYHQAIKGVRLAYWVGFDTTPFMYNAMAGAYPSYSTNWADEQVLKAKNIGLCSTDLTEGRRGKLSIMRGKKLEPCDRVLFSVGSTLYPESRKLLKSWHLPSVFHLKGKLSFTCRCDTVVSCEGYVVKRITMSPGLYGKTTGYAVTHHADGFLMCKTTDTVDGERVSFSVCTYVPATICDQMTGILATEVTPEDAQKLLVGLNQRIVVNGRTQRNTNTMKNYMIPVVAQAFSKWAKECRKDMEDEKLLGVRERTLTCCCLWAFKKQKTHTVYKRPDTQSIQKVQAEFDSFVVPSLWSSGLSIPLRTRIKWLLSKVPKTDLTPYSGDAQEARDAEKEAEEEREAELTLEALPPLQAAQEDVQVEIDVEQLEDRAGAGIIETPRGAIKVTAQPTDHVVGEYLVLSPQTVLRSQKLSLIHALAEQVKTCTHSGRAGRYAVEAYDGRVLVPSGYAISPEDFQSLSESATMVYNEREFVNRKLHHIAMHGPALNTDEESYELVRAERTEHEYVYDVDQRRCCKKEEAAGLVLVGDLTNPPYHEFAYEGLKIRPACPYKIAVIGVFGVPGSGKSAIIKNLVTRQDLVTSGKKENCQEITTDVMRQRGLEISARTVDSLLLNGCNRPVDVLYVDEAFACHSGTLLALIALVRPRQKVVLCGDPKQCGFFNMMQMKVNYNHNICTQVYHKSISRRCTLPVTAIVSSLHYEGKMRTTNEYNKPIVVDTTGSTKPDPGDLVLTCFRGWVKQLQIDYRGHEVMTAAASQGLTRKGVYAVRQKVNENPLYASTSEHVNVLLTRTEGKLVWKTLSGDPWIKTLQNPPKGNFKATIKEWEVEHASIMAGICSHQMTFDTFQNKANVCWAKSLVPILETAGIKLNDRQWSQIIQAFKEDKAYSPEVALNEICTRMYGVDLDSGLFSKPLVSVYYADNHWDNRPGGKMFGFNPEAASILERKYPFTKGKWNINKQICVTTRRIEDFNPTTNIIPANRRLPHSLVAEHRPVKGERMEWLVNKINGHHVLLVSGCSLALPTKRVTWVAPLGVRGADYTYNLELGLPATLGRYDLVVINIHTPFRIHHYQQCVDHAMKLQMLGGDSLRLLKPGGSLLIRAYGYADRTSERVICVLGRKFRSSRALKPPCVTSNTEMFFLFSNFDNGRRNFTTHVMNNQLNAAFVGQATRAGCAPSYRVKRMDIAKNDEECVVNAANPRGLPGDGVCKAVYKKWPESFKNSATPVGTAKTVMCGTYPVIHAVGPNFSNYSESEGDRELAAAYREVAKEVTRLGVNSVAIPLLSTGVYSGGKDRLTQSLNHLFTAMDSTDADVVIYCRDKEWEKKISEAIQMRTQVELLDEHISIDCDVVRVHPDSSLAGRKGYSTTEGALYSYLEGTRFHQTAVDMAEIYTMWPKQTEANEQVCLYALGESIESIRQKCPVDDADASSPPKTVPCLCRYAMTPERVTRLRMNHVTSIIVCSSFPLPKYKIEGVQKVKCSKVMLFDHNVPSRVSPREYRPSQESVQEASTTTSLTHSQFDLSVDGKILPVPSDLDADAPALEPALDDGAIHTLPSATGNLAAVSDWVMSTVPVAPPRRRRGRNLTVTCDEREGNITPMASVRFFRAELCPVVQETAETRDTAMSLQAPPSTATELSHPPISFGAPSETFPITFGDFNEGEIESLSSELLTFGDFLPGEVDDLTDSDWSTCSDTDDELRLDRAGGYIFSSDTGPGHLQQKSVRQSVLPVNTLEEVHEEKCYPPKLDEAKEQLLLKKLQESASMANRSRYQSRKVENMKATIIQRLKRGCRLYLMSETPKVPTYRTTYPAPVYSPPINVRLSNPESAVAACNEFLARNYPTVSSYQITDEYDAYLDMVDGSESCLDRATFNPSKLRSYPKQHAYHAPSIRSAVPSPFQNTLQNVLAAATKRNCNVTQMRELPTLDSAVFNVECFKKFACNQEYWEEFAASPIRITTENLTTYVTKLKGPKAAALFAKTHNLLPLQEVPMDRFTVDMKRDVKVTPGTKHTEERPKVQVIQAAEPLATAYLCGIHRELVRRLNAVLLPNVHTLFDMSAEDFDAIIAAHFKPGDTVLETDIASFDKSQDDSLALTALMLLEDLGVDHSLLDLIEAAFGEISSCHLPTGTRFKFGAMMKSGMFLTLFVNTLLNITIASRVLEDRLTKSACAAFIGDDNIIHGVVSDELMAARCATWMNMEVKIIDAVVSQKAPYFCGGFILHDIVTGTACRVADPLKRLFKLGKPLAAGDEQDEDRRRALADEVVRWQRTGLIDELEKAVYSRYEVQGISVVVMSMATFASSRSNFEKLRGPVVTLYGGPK
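FRET cleavage of 2.5 uM peptide 2 by 150 nM CHIKV protease domain at pH 8.0 (Tris, Tween 20). Compounds at 7 concentrations (up to 25 uM) preincubated 15 min. Fluorescence read after 1 h at room temperature.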
CHIKV nsP2 cell: cell-based CHIKV nsP2 protease inhibition, secondary | 450 compounds, 10% hits | shares compounds with nsP2pro primary | cell-based CHIKV nsP2 protease reporter assay | Potency, µM (series often up to 51.1 µM), hits mostly inhibitors; also: nearly all actives have a fitted effect of over 70% in size
CHIKV NSP2 FL: selectivity test for CHIKV nsP2 protease inhibitors: full-length NSP2. Full-length CHIKV NSP2 protease enzymatic counterscreen. AID 1964101. Potency, µM (series often up to 50.7 µM), usual class: inhibitors. 410 compounds, 39% hits. shares compounds with nsP2pro primary; also: nearly all actives have a fitted effect of over 65% in size
Furin counterscr: selectivity counter-screen for CHIKV nsP2 protease inhibitors: human furin | shares compounds with nsP2pro primary | Recombinant human furin enzymatic counterscreen, fluorogenic substrate | Potency, µM (series often up to 50.6 µM), most hits filed as inhibitors | 410 compounds, 6% hits | AID 1964102
nsP2 NS23 pep: selectivity test for CHIKV nsP2 protease inhibitors: endogenous NS2/3 peptide; shares compounds with nsP2pro primary; Purified CHIKV nsP2 protease, endogenous NS2/3 peptide cleavage; Potency, µM (series often up to 51 µM), hits mostly inhibitors; 410 compounds, 34% hits; also: nearly all actives have a fitted effect of over 55% in size
Papain cs: selectivity counter-screen for CHIKV nsP2 protease inhibitors: papain; purified papain protease activity, enzymatic inhibition; 410 compounds, 5% hits; Potency, µM (highest dose often 51 µM), hits mostly inhibitors; shares compounds with nsP2pro primary
nsP2pro confirm: CHIKV nsP2 protease inhibition, confirmatory qHTS | CHIKV nsP2 protease enzymatic activity, qHTS | Potency, µM (series often up to 25.5 µM), usual class: inhibitors | 410 compounds, 43% hits | shares compounds with nsP2pro primary; also: nearly all actives have a fitted effect of over 75% in size
HCV NS3 4A cs: selectivity counter-screen for CHIKV nsP2 protease inhibitors: HCV NS3/4A | AID 1964106 | shares compounds with nsP2pro primary | 410 compounds, 20% hits | HCV NS3/4A protease biochemical counterscreen | Potency, µM (highest dose often 50.9 µM), actives largely listed as inhibitors; also: nearly all actives have a fitted effect of over 55% in size
Of the large screens only hits and unclear results are named; the others gave an inactive call (follow-up assays come after a bar, where shown); ! = repeats disagree. This excerpt belongs to a sample that is enriched for hits. Calls follow the shape of the full dose curve.

COc1ccc(OC)c(NC(=O)CN2C(=O)c3ccccc3Sc3ccc(C(=O)N4CCCC4)cc32)c1	none
CCCS(=O)(=O)Nc1ccc(=O)n2c1[C@@H]1C[C@@H](CN(C(=O)c3ccc(OC)cc3)C1)C2	none
CC(=O)OC[C@]12C[C@H](O)C(C)=C[C@H]1O[C@@H]1[C@H](O)[C@@H](O)[C@@]2(C)[C@]12CO2	none
Cc1nccn1CCC(C(N)=O)(c1ccccc1)c1ccccc1	none
CC(=O)OC[C@]12C[C@H](OC(=O)CC(C)C)C(C)=C[C@H]1O[C@@H]1[C@H](O)[C@@H](O)[C@@]2(C)[C@]12CO2	none
CC1CN(c2ccccc2C#N)C(=O)CN1C(=O)c1ccc2c(c1)OCCO2 (stereo unspecified)	none
C/C=C(\C)[C@@H]1C(C)=C[C@@H]2[C@H]([C@@H]1/C=C/C=C/C(=O)O)[C@@H](C)CC[C@@H]2O	none
CCOC(=O)c1ccc(OCCN2C[C@H](O)[C@@H](O)[C@H](O)[C@H]2CO)cc1	nsP2pro primary inconclusive | CHIKV nsP2 cell inactive | CHIKV NSP2 FL inconclusive | Furin counterscr 14µM | nsP2 NS23 pep inactive | Papain cs inactive | nsP2pro confirm inconclusive | HCV NS3 4A cs inactive
[Hg+][c]1ccccc1	nsP2pro primary 0.56µM | CHIKV nsP2 cell inconclusive | CHIKV NSP2 FL 1µM | Furin counterscr 1µM | nsP2 NS23 pep 3.7µM | Papain cs inactive | nsP2pro confirm 0.28µM | HCV NS3 4A cs 0.23µM
Cc1ccnc(NC(=S)N2CCN(c3ccccc3C(F)(F)F)CC2)c1	none
CCOc1ccc(CCNC(=O)c2cc3ccncc3n2Cc2cccc(C)n2)cc1OCC	none
COc1ccc(CNC(=O)c2nc(SCc3ccccc3F)ncc2Cl)cc1	none
Nc1ccccc1	none
CC(C)(C)OC(=O)N1CCN(c2ccc(NCc3ccc(-c4ccc(C#N)cc4)o3)nc2)CC1	none
Cc1noc(C)c1C(=O)N1CC(n2cc(COCc3ccccc3)nn2)C1	none
COc1ccc(C2CC(=O)N3CN(C4CCCCC4)CSC3=C2C#N)c(OC)c1 (stereo unspecified)	nsP2pro primary 8.9µM | CHIKV nsP2 cell inactive | CHIKV NSP2 FL 18µM | Furin counterscr inactive | nsP2 NS23 pep inconclusive | Papain cs inactive | nsP2pro confirm inconclusive | HCV NS3 4A cs inactive
O=C(Nc1ccc(OC(F)(F)F)cc1)c1cc2ccccn2n1	none
Cc1ccccc1C(=O)N1CCc2cc(-c3cccc(NC(=O)Cc4ccc5c(c4)OCO5)c3)ccc21	none
Cc1cccc(CS(=O)(=O)c2ncc(Cl)c(C(=O)NCc3ccccc3)n2)c1	nsP2pro primary 3.5µM | CHIKV nsP2 cell 2.6µM | CHIKV NSP2 FL 9.2µM | Furin counterscr inactive | nsP2 NS23 pep 6.5µM | Papain cs inactive | nsP2pro confirm 4.5µM | HCV NS3 4A cs inconclusive
CC(=O)NC1CC2(CCN(C(=O)CCCNC(=O)OC(C)(C)C)CC2)Oc2ccccc21 (stereo unspecified)	nsP2pro primary inconclusive | CHIKV nsP2 cell inactive | CHIKV NSP2 FL inactive | Furin counterscr inactive | nsP2 NS23 pep inconclusive | Papain cs inactive | nsP2pro confirm inconclusive | HCV NS3 4A cs inconclusive
CCCCOc1ccc(OCCCN2CCOCC2)cc1	none
O=C(CCN1CCN(C(=O)OCc2cc(Cl)cc(Cl)c2)CC1)c1ccc2[nH]c(=O)oc2c1	nsP2pro primary 0.99µM! | CHIKV nsP2 cell inactive | CHIKV NSP2 FL 16µM | Furin counterscr inactive | nsP2 NS23 pep inconclusive | Papain cs inactive | nsP2pro confirm 6.3µM | HCV NS3 4A cs inactive
CN1CCc2[nH]cnc2C12CCN(C(=O)Cc1ccc(F)cc1Cl)CC2	none
Fc1ccc(-c2cccc(CN3CCOCC3)c2)c(Cl)c1	none
CC(OC(=O)NCC1(CC(=O)O)CCCCC1)OC(=O)C(C)C (stereo unspecified)	none
Cc1cccc(CNc2ccnc(-c3ccc4ccccc4c3)n2)c1	none
NCC(=O)N1CCC2(CC1)CN(C(=O)c1ccc(Cl)cc1)CCO2	none
CCN(C)C(C)C(O)c1ccccc1 (stereo unspecified)	none
CCCCCCCCCCCCCCCC(=O)OC1CCCn2c1nc(C)c(CCN1CCC(c3noc4cc(F)ccc34)CC1)c2=O (stereo unspecified)	none
O=[S+]([O-])(Nc1ccc(-c2nc3ccccc3[nH]2)cc1)c1ccc2c(c1)OCO2	none
O=C(Nc1ccc(OC(F)(F)F)cc1)c1nc2ccccc2nc1N1CCCCC1	nsP2pro primary inconclusive | CHIKV nsP2 cell inactive
COc1cccc(CNC(=O)[C@@H]2C[C@@H](O)CN2C2CCN(C(=O)c3ccc4ccccc4n3)CC2)c1	none
CCCCS(=O)c1sc2nc(-c3cccs3)cc(-c3ccccc3)c2c1N (stereo unspecified)	nsP2pro primary 7µM | CHIKV nsP2 cell inactive | CHIKV NSP2 FL inactive | Furin counterscr inactive | nsP2 NS23 pep inactive | Papain cs inconclusive | nsP2pro confirm 14µM | HCV NS3 4A cs inactive
CCNC(=O)N(C1CC1)C1CCOC2(CCN(C(=O)COc3ccccc3)CC2)C1 (stereo unspecified)	none
COc1ccc(-c2nc3ccccc3s2)cc1	none
O=C(Cc1nnc(-c2cc3ccccc3[nH]2)s1)Nc1cc(C(F)(F)F)ccc1Cl	none
Cc1noc(-c2ccc(-c3noc(-c4ccc([N+](=O)[O-])c(C)c4)n3)cc2)n1	none
Cc1ccc(-c2ccc(=O)n(CC(=O)N(C)C(C)c3ccco3)n2)cc1 (stereo unspecified)	none
O=C(CCc1c[nH]c2ccccc12)N1CC(N(Cc2ccccc2)C2CCOCC2)C1	none
Cc1ccc(CNc2ncnc3ccc(-c4ccc(CO)o4)cc23)o1	nsP2pro primary inconclusive | CHIKV nsP2 cell inactive | CHIKV NSP2 FL inactive | Furin counterscr inactive | nsP2 NS23 pep inactive | Papain cs inactive | nsP2pro confirm inactive | HCV NS3 4A cs inactive
O=C(Nc1ccc(Cl)c(C(F)(F)F)c1)Nc1cccc(-c2ccncc2)n1	none
